What all share (test): NCI-60 one-dose screen, 48 h (100 = growth as untreated, 0 = no growth, -100 = all killed)
Common to all, as to settings: 10 µM unless noted

The test system of experiment [1] is SR leukemia.
Experiment [2] has as its system RPMI-8226 leukemia.
Experiment [3] concerns OVCAR-8 ovarian.
The test system of experiment [4] is OVCAR-4 ovarian.
Experiment [5] concerns SK-OV-3 ovarian.
Experiment [6] relates to IGROV1 ovarian.
Experiment [7] deals with OVCAR-3 ovarian.
The subject of experiment [8] is HS 578T breast.
Experiment [9] has as its system NCI/ADR-RES ovarian.
Experiment [10] relates to T-47D breast.
Experiment [11] relates to BT-549 breast.
Experiment [12] concerns MDA-MB-435 melanoma.
The subject of experiment [13] is SW-620 colon.
Experiment [14] deals with MCF7 breast.
Experiment [15] concerns HCT-116 colon.
Experiment [16] deals with HCC-2998 colon.
Experiment [17] relates to KM12 colon.
Experiment [18] has as its system OVCAR-5 ovarian.

The panel holds about 83,000 compounds, 20% with a hit somewhere; the sample as a whole holds those more often.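 Method: cells in 96-well plates; compound added at one concentration; 48 h incubation; percent growth measured; values under 10 scored active.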 Unmarked numbers belong to inactive results. Activity calls are given as the source filed them.

As to `CCC(c1ccc(OC)cc1)C(CC)c1ccc(O)c(CN2CCCCC2)c1` (stereo unspecified), the growth in experiment [1] was -3.74% (active); in [2] it was 5.83% (active); in [3], 80.4%; in experiment [4] it was 67.1%; in experiment [5] it was 84.9%; in experiment [6], 69.6%. The growth in experiment [7] was 73.9%; in [8], 79%; in experiment [9], 60.9%; in [10] it was 36.9%; in experiment [11] it was 72.1%; in experiment [12] it was 81.6%. The growth is 71.6% in [13]; 63% in experiment [14]; 38.7% in experiment [15]; 6.27% (active) in experiment [16]; 79.7% in experiment [17].
Regarding `Cn1cc(-c2csc(-c3cn(CCNC(=O)OC(C)(C)C)c4ccccc34)n2)c2cccnc21`, the growth is 75.6% in experiment [1]; 42.1% in experiment [2]; 45% in [3]; 49.2% in experiment [4]; 94.9% in [5]; 64.7% in experiment [6]. Besides, the growth is 86.3% in experiment [7]; 82.1% in [8]; 56% in [9]; -1.03% (active) in [10]; 67.2% in [11]; 74.5% in experiment [12]. Besides, the growth is 92.4% in experiment [13]; 39.4% in experiment [14]; 81.1% in [15]; 95.8% in [16]; 59.2% in experiment [17].
Consider `CN(C)c1ccc(N)c2ccccc12`, for which the growth in experiment [1] is 55%; in experiment [2], 68.8%; in experiment [3], 74.6%; in [4], 27.7%; in [5], 85.2%; in experiment [6], 65.1%. In addition, the growth in [7] is -15.6% (active); in experiment [9] it was 77.2%; in experiment [10], 80.2%; in [11] it was 80.4%; in experiment [12], -91.3% (active); in experiment [14], -70.1% (active). The growth is 6.65% (active) in [15], 50.2% in [16] and 62.7% in [17].
As to `COc1c(N)c2c(c([N+](=O)[O-])c1OC)C(=O)OC2`, the growth was 91.2% in experiment [1]; 99.9% in experiment [2]; 98.1% in [3]; 115% in experiment [18]; 105% in experiment [7]; 109% in experiment [8]. Besides, the growth is 114% in experiment [9]; 101% in [10]; 106% in experiment [12]; 106% in experiment [13]; 100% in experiment [14]; 102% in experiment [15]. In addition, the growth in experiment [16] is 105%; in experiment [17] it was 107%.
Consider `O=S(=O)(NCCNc1cc(-c2cn(-c3ccccc3)nc2-c2cccc(O)c2)ccn1)c1ccc(F)cc1`, for which the growth in [1] is -5.97% (active); in experiment [2] it was 9.5% (active); in experiment [3], 23.7%; in experiment [4], 41.3%; in experiment [5], 46.4%; in experiment [6], 46.2%. Besides, the growth in experiment [7] was 35.8%; in experiment [8] it was 15.7%; in [10], 7.88% (active); in [11], 32.2%; in experiment [12] it was 2.49% (active); in experiment [13], 18.8%. Also, the growth in experiment [14] was 10.7%; in [15], 23.9%; in experiment [17], 11.3%.
With `O=C1C(=O)c2ccccc2C(O)=C1CCCc1ccc(C2CCCCC2)cc1`, the growth is 35.6% in [1]; 21.1% in experiment [2]; 51.4% in [3]; 58.2% in experiment [4]; 56.6% in experiment [5]; 51.3% in experiment [6]. For the same compound, the growth in [7] is 18%; in [8], 53.4%; in experiment [9], 42.8%; in [10] it was 44%; in experiment [11], 52.6%; in experiment [12], 53.7%. Besides, the growth was 36.8% in experiment [13]; 32.9% in [14]; 19.4% in [15]; 29.5% in experiment [16]; 24.2% in experiment [17].
As to `Cc1ccc(C)c2c1CCC2C(C)C` (stereo unspecified), the growth in experiment [1] is 89.3%; in experiment [2] it was 96.7%; in experiment [3], 100%; in experiment [4], 100%; in experiment [5], 92.9%; in experiment [6], 103%. Besides, the growth in [7] is 104%; in [8], 100%; in [9], 105%; in experiment [10], 91.2%; in [11], 100%; in experiment [12], 108%. Further, the growth is 106% in [13]; 107% in experiment [14]; 96% in experiment [15]; 101% in experiment [16]; 101% in [17].
For `C(=C\c1c[nH]c2ccccc12)/c1ccc2ccccc2n1`, the growth is 67.5% in experiment [1]; 44.7% in [2]; 78.7% in experiment [3]; 121% in experiment [18]; 89.5% in [5]; 69.3% in [7]. The growth in experiment [8] is 107%; in experiment [10] it was 68.4%; in [11], 68.8%; in [12], 93%; in experiment [13], 107%; in [14] it was 63.7%. Moreover, the figures for the growth in [15], in [16] and in [17] were 65.9%, 97.8% and 52.4%, respectively.
As for `Fc1ccc(NCc2nnc(-c3ccc(Cl)cc3)o2)cc1`, the growth in [1] was 71.1%; in [2] it was 54.1%; in experiment [3], 79.9%; in experiment [4], 69.2%; in [5] it was 81.5%; in [6], 51.6%. The growth in experiment [7] is 79.6%; in [8], 84.6%; in experiment [9], 90.6%; in [10], 57%; in experiment [11] it was 77.8%; in experiment [12] it was 94.8%. Moreover, the growth in experiment [13] was 90.4%; in [14], 55.2%; in experiment [15] it was 53.7%; in experiment [16] it was 98%; in experiment [17] it was 84.8%.
In the case of `N=c1ccc2nc3c(cc(N)c4ccccc43)oc-2c1`, the growth in [1] is -41% (active); in experiment [2], -49.3% (active); in [3] it was -54.1% (active); in experiment [4], -100% (active); in [5], -96.3% (active); in experiment [6], -29.4% (active). Moreover, the growth is -90.1% (active) in [7]; -23.3% (active) in experiment [8]; -57.7% (active) in experiment [9]; -80.1% (active) in experiment [10]; -13.2% (active) in [11]; -86.1% (active) in [12]. In addition, the growth was -79.6% (active) in [13]; -62.3% (active) in experiment [14]; -96.1% (active) in [15]; -96.8% (active) in [16]; -94.9% (active) in [17].

These data come from PubChem BioAssay (NCI).
